# From the supplement of paper PMC10011410
# ± gives the standard deviation of the averaged measurements.
# System: AmpC beta-lactamase (E. coli)
# Assay: AmpC inhibition relative to DMSO; higher = more inhibition
# Description: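 Aggregation counter-screen: inhibition of E. coli AmpC beta-lactamase (5 nM, nitrocefin substrate, 50 mM sodium phosphate pH 7.0, RT, 5 min) by KAT inhibitors at 4, 11, 33 and 100 uM, with or without 0.01% Triton X-100. Percent inhibition is relative to DMSO controls. Four technical replicates.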
# [1] = 4 µM, detergent: 0.01% Triton X-100
# [2] = 11 µM, detergent: 0.01% Triton X-100
# [3] = 33 µM, detergent: 0.01% Triton X-100
# [4] = 100 µM, detergent: 0.01% Triton X-100
# [5] = 100 µM, detergent: no detergent
SMILES,AmpC inhibition [1] [%],"AmpC inhibition (4 µM, detergent: no detergent) [%]",AmpC inhibition [2] [%],"AmpC inhibition (11 µM, detergent: no detergent) [%]",AmpC inhibition [3] [%],"AmpC inhibition (33 µM, detergent: no detergent) [%]",AmpC inhibition [4] [%],AmpC inhibition [5] [%]
Cc1cc(-c2ccccc2)cc(C(=O)NNS(=O)(=O)c2ccccc2)c1F,10.3 ± 2.6,7.83 ± 8,6.24 ± 2.3,9.5 ± 7,1.15 ± 3,15 ± 4.6,8.19 ± 9.7,53.4 ± 7.8
CCCCCCCCCCCCCCCc1cccc(O)c1C(=O)O,6.97 ± 5.3,25.7 ± 18,6.87 ± 8.5,97.15 ± 0.48,5.05 ± 6.1,100 ± 3.9,7.84 ± 4,99.49 ± 0.71
CCCCCCCCCCCC1=C(O)C(=O)C=C(O)C1=O,8.62 ± 5.2,-3.71 ± 8,2.92 ± 1.7,17.5 ± 8.6,3.12 ± 4.7,60.9 ± 17,5.91 ± 2.8,92.1 ± 5.4
C=C1C(=O)O[C@H](CCC)[C@H]1C(=O)O,0.817 ± 3,2.33 ± 5.5,3.75 ± 2.7,-0.423 ± 6.2,0.478 ± 2.6,-0.772 ± 6.7,2.9 ± 2,0.697 ± 4.5
CCCCCCCc1ccc(CCc2cccc(O)c2C(=O)O)cc1,1.37 ± 5,-4.68 ± 3.5,8.12 ± 2.9,61 ± 10,9.04 ± 3.8,97.2 ± 1.9,8.27 ± 3.7,99.4 ± 1.4
